# DT40 TDP1 CPT: growth inhibition of DT40 Tdp1-/-;hTDP1 cells with camptothecin (screen for TDP1 inhibitors) | chicken DT40 Tdp1-/-;hTDP1 cells + 20 nM CPT, ATP luminescence, 48 h | Potency, µM (doses to about 46.2 µM), without a hit: at the top dose activity change, negative = growth inhibition, actives largely listed as inhibitors | actives 12% (n = 420,000) | AID 686979; note: % is set by controls: 0 for no effect and ±100 for the full control effect; nearly all actives have a fitted effect of over 55% in size
#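 Chicken DT40 Tdp1-/- cells stably complemented with human TDP1 were seeded at 400 cells/well in medium containing 20 nM camptothecin, exposed to pin-transferred compounds, and grown at 37 °C for at least 48 hr. Viability was read as ATP luminescence.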
# TGFb inhibitor: blocks TGF-b signaling; HepG2 CAGA-GFP TGF-b/SMAD3 reporter, GFP fluorescence, 18 h; TGF-beta stimulated, 500 pg/mL final; Potency, µM (top dose mostly 46.1 µM), for the others: at the top dose activity, negative = inhibition, actives largely listed as inhibitors; actives 1.2% (n = 410,000); note: % is set by controls: 0 for no effect and ±100 for the full control effect; nearly all actives have a fitted effect of over 65% in size
#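 HEPG2 CAGA-GFP, 1000 cells/well; 2 h settle, 37 C; cpd via pin tool; TGF-b 500 pg/mL final; 18 h, 37 C; GFP imaging ex488/em500-530; %Activity normalised to -TGF-b and +DMSO controls; CRC fit, curve class.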
# HT1080 IDH1KD tx: toxicity to HT-1080 IDH1 knockdown cells (counter line); HT-1080 IDH1 knockdown viability, ATP luminescence, 48 h; AID 686971; actives 2% (n = 360,000); Potency, µM (doses to about 46.1 µM), for inactives: at the highest dose activity, negative = toxicity, most hits filed as cytotoxic;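 note: 0% = DMSO wells and -100% = cell-free medium wells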
#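 Using the IDH1-knockdown HT-1080 line run in the same batch and compound series as the NT line, viability after 48 h at 37 °C was determined by CellTiter-Glo luminescence and expressed as % activity.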
# DT40 TDP1 no CPT: qHTS for Inhibitors of human tyrosyl-DNA phosphodiesterase 1 (TDP1): qHTS in cells in absence of CPT; Potency, µM (titrated, usually from 46.2 µM), inactives show at the top dose activity change, negative = growth inhibition, actives largely listed as inhibitors; DT40 Tdp1-/- hTDP1 cells, no CPT, ATP luminescence, 48 h; AID 686978, 2013; actives 15% (n = 420,000); note: % is set by controls: 0 for no effect and ±100 for the full control effect; nearly all actives have a fitted effect of over 55% in size
#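 Chicken DT40 Tdp1-/- cells stably complemented with human TDP1 were seeded at 400 cells/well with DMSO in place of 20 nM camptothecin. After compound pinning, cells grew at least 48 hr at 37 °C; viability read by CellTiter-Glo luminescence.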
# HT1080-NT tox: kills 2HG-producing HT-1080-NT fibrosarcoma cells; HT-1080-NT fibrosarcoma viability, CellTiter-Glo ATP luminescence, 48 h; Potency, µM (series often up to 46.1 µM), without a hit: top-dose activity, negative = less viability, usual class: cytotoxic; actives 1.6% (n = 360,000); AID 686970;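 note: NT is the 2HG producing partner of a matched IDH1 knockdown line; 0% = DMSO-treated cells and -100% = media-only wells without cells; nearly all actives have a fitted effect of over 55% in size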
#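 Viability of the 2HG-overproducing fibrosarcoma line after 48 hours of compound exposure at 37 degrees C was determined by luminescence with CellTiter-Glo, and concentration-effect curves were then fitted and categorized.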
# HepG2 viability: counter-screen for TGF-b inhibitors: cytotoxicity in HepG2 cells; HepG2 CAGA-GFP viability, ATP luminescence, 18 h; Potency, µM (top dose mostly 46.1 µM), for the others: at the highest dose activity change, negative = cytotoxicity, hits mostly cytotoxic; actives 0.76% (n = 410,000)
#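 CellTiter-Glo luminescence gave cytotoxicity after 18 hours at 37 degrees C. The cells were HepG2 CAGA-GFP in 1% FBS DMEM, stimulated with 500 pg/mL TGF-beta after compound addition. %Activity was normalised to no-cell wells (complete cell-killing) and DMSO (no toxicity), and curves were fitted and classified.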
# Numbers without * were called inactive; ? = inconclusive; / = not tested or not shown; [ ] = remark or other dose. Most compounds without a hit are left out; they make up all but 17% or so of the library. Calls come from the whole dose curve; as a rule, active = well fitted curve in the direction sought with a large enough effect; inconclusive = small, poorly fitted or top-dose-only effect, or another doubt; inactive = no such curve, though single readings can be large; an effect the other way counts as inactive or inconclusive. Potency is the fitted concentration of half-maximal effect.
SMILES,DT40 TDP1 CPT,TGFb inhibitor,HT1080 IDH1KD tx,DT40 TDP1 no CPT,HT1080-NT tox,HepG2 viability
CCNS(=O)(=O)c1ccc(CCC(=O)N2CCN(C(=O)OCC)CC2)cc1,-5%,-6%,4%,-14%,2%,-2%
Cn1cccc1/C=N\NC(=O)C1COc2ccc(C(C)(C)C)cc2O1 (stereo not drawn),-2%,-19%,-2%,?,-13%,-29%
CNC(=S)N/N=C/c1ccc(C(C)C)cc1,13µM*,0%,?,7.3µM*,2%,-65%
Cc1ccc(S(=O)(=O)C(CNC(=O)C(=O)NCCc2ccccc2)c2cccs2)cc1 (stereo not drawn),16µM*,3%,/,15µM*,/,-4%
CCCCc1ccc(NC(=O)N[C@@H](C)C(=O)O)cc1,4.6µM*,1%,-1%,5.2µM*,22%,-31%
CC1CCC(C(C)C)C(OCC(O)CNC(C)c2ccccc2)C1 (stereo not drawn),?,?,?,15µM*,15µM*,-87%
O=S(=O)(O)c1c(NS(=O)(=O)c2ccccc2)ccc2ccccc12,/,-2%,/,/,/,5%
C[C@@H]1CN([C@@H](C)CO)C(=O)c2cc(Br)cnc2O[C@H]1CN(C)C(=O)C1CC1,5%,19%,11%,-16%,3%,2%
CC(C)Cn1c2c(c(O)c(C(=O)Nc3nccs3)c1=O)CCCC2,16µM*,0%,?,?,4%,-1%
C[C@H]1CN([C@@H](C)CO)C(=O)Cc2cc(NC(=O)CCC(F)(F)F)ccc2O[C@H]1CN(C)Cc1ccc(-c2ccccc2)cc1,?,13µM*,21µM*,?,23µM*,18µM*
Cc1cc(-c2ccccc2)nc(N/N=C/c2cccnc2)n1,-23%,-4%,0%,-28%,9%,-1%
CS(=O)(=O)c1ccc2nc(NC(=O)CCNC(=O)c3ccccc3Cl)sc2c1,?,-22%,-7%,?,0%,-24%
Cc1cccc(NC(=O)/C=C/c2ccc(Cl)cc2)n1,?,0%,?,18µM*,-15%,-35%
COc1ccc(N2CCN(c3ccnc4cc(Cl)ccc34)CC2)cc1,?,12%,8%,18µM*,1%,6%
O=C(CCl)N(c1ccc(Cl)cc1)c1c[nH]c2ccccc12,1.8µM*,16µM*,4.6µM*,1.8µM*,7.3µM*,18µM*
COc1cc2ncnc(NCCc3ccccc3)c2cc1OC,13µM*,?,5%,9.2µM*,10%,-24%
Cc1ccc([C@H]2C[C@@H](n3cc(COC(=O)c4ccccc4)nn3)[C@H](O)CN2C(=O)C2CCCCC2)cc1,?,-1%,-6%,21µM*,-12%,-16%
COc1ccc(NC(=O)COC(=O)Cn2cnc3ccccc32)cc1,-18%,-9%,-1%,-11%,-2%,-3%
C#CCN1C(=O)C(O)(CC(=O)c2ccc(OC)c(OC)c2)c2cc(Br)ccc21 (stereo not drawn),4.6µM*,?,/,6.5µM*,/,-35%
CC1CCN(C(=O)CN2C(=O)C(=O)N(C)C2=O)c2ccccc2S1 (stereo not drawn),-12%,-16%,-3%,-1%,-1%[9.24 µM],4%
COc1cc(CC(=O)N/N=C/c2ccc([N+](=O)[O-])cc2)c([N+](=O)[O-])cc1OC,-14%,2%,-2%,?,2%,-5%
Cc1cccc(CNC(=O)c2cccc(NC(=O)N3CCSc4ncccc43)c2)c1,15µM*,-11%,/,?,/,-3%
Cc1cc(N/N=C2/CCCc3ccccc32)nc2ccccc12,?,16µM*,-19%,10µM*,?,11µM*
O=C(N/N=C/c1cccc(O)c1)c1ccccc1O,2%,6%,-17%,1%,-24%,-19%

# High-throughput results from PubChem BioAssay.
